Source: PubChem (National Center for Advancing Translational Sciences (NCATS))
FMDV inh: High Throughput Screening for Foot and Mouth Disease Virus Antivirals; FMDV antiviral cell-based qHTS; Potency, µM (highest dose often 57.9 µM), actives largely listed as inhibitors; hit rate 1.2% among 410,000; AID 1159524, 2015; calls by dose curve; tested in HEK293T cells; further: read-out not given here; nearly all actives have a fitted effect of over 45% in size
HCMV inh: qHTS Assay for inhibitors of the human cytomegalovirus (HCMV); HFF cells, HCMV-luciferase reporter, 72 h; active compounds read low; activity change, negative = inhibition, % at 57.5 µM; hit rate 4.5% among 410,000; in the data active means activity change below about -60%; inconclusive means no clear call, values can overlap the other calls; inactive means above about -39%
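HFF cells seeded 16 h at 37C, treated with compounds, infected with luciferase-reporter HCMV at MOI 1 PFU/cell; luciferase read at 72 h post infection, normalized to buffer-only and Salinomycin controls.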
MARV entry inh: qHTS for inhibitors of binding or entry into cells for Marburg Virus; Potency, µM (top dose mostly 37.8 µM), actives largely listed as inhibitors; hit rate 1.8% among 300,000; AID 540276, 2011; Marburg virus pseudotyped entry inhibition, cell reporter; calls by dose curve; tested in HEK293 cells
Lassa entry inh: qHTS for Inhibitors of binding or entry into cells for Lassa Virus. Lassa virus pseudotype entry inhibition, cell reporter. Potency, µM (highest dose often 37.9 µM), usual class: inhibitors. hit rate 1.2% among 300,000; calls by dose curve; tested in HEK293 cells; further: nearly all actives have a fitted effect of over 50% in size
Large screens that a line does not name were inactive; ! = not confirmed by another sample. Compounds with a hit are over-represented: about 6.2% of the library has one in this group of screens.

COc1ccc([C@H]2C[C@H](O)[C@@H](n3cc(COC(=O)c4ccccc4)nn3)CN2C(=O)C2CCCCC2)cc1	HCMV inh -82.8, MARV entry inh inconclusive (no result: Lassa entry inh)
Cc1c(CCOC(=O)C23CC4CC(CC(C4)C2)C3)sc[n+]1CC#N	FMDV inh inconclusive, HCMV inh -99, MARV entry inh inconclusive, Lassa entry inh inconclusive
CC(C)(C)N1C(=O)c2ccc(C(=O)Nc3ccc(C(=O)O)cc3)cc2C1=O	none (no result: MARV entry inh, Lassa entry inh)
COc1ccc(OC)c(CCNC(=O)C(C)n2nc(C)c3c(C)n(-c4ccc(C)cc4)nc3c2=O)c1 (stereo not given)	FMDV inh 3.5µM, HCMV inh -77! (no result: MARV entry inh)
COc1cc(/C=N/N2C(=O)CSC2=S)cc(Br)c1O	Lassa entry inh 16µM
CN(CC(=O)Nc1ccc(F)cc1[N+](=O)[O-])Cc1ccccc1	none
OC[C@H]1OC(O)[C@H](O)[C@@H](O)[C@H]1O (stereo not given in full)	HCMV inh -61 (no result: MARV entry inh, Lassa entry inh)
O=C(Cn1nc(C(=O)O)c2ccccc2c1=O)c1cc(F)ccc1F	none (no result: MARV entry inh, Lassa entry inh)
COc1ccc(-c2[nH]c(-c3ccc(F)cc3)nc2SCC(=O)NCc2ccco2)cc1OC	none (no result: Lassa entry inh)
COc1ccccc1C(=O)NCCC(=O)NCCC12CC3CC(CC(C3)C1)C2	none
O=C(Nc1ccc2nc(SCCOc3ccccc3Cl)sc2c1)c1cccs1	HCMV inh -88
Cc1ccc(CSCC(=O)N2CCN(c3ccc(F)cc3)CC2)cc1	HCMV inh -66!, Lassa entry inh inconclusive
CCOC(=O)c1[nH]c(C)c(C(=O)Nc2ccc(Cl)cc2)c1C	none
COc1cc(C2N=C(N)Nc3nc4ccccc4n32)ccc1OCC(=O)O (stereo not given)	none
Cc1c(C)n(CCN(C)C)c2ncnc(NCc3ccccc3)c12	none
CCCc1cc(=O)oc2c(C)c3occ(C)c3cc12	none
CN(CC(=O)NC1CCCc2ccccc21)S(=O)(=O)c1cccs1 (stereo not given)	HCMV inh -73.8, MARV entry inh inconclusive
CC(C)(C)c1ccc(C(=O)NC(=S)Nc2ccc(N3CCOCC3)cc2)cc1	MARV entry inh 0.794µM, Lassa entry inh inconclusive
Cc1ccccc1Nc1c(-c2ccsc2)nc2c(C)cccn12	FMDV inh inconclusive, HCMV inh -84.4
O=C1N=C(N2CCCCC2)S/C1=C\c1ccccc1F	MARV entry inh inconclusive
CC(=O)c1ccc(OCC(O)CN(C)CCOc2ccc(Br)cc2)cc1 (stereo not given)	FMDV inh inconclusive, MARV entry inh 8.91µM, Lassa entry inh inconclusive
c1ccc(-c2noc(-c3ccno3)n2)nc1	none (no result: MARV entry inh, Lassa entry inh)
O=c1c2ccccc2nc(-c2ccco2)n1Cc1ccccc1	none
COc1ccc(CC2S/C(=N/N=C/c3ccccc3O)NC2=O)cc1 (stereo not given)	HCMV inh inconclusive (no result: MARV entry inh, Lassa entry inh)
COCc1c(C(=O)OCC(=O)c2c(N)n(CC(C)C)c(=O)n(C)c2=O)oc2ccccc12	FMDV inh 32µM
O=C(CSc1nc(=O)n2ccccc2n1)N1CCCc2ccccc21	MARV entry inh inconclusive
O=C(CN1C(=O)c2ccccc2S1(=O)=O)c1ccccc1Cl	HCMV inh -86 (no result: FMDV inh, MARV entry inh, Lassa entry inh)
COCC(=O)NNC(=O)c1ccc(OC)cc1	none (no result: Lassa entry inh)
O=C(N/N=C/c1c(O)ccc2ccccc12)C(=O)N1CCCC1	HCMV inh -75 (no result: MARV entry inh, Lassa entry inh)
C=CCOc1ccc(C2/C(=C(/O)c3ccc4c(c3)CC(C)O4)C(=O)C(=O)N2CCCN2CCOCC2)cc1 (stereo not given)	FMDV inh inconclusive
Cc1cc(C)nc(NC(N)=NCCc2c[nH]c3ccccc23)n1	HCMV inh -97, MARV entry inh inconclusive
C=CCn1c(SCC(=O)/C(C#N)=C(\C)N)nc2sc(CC)cc2c1=O	FMDV inh 22.4µM, MARV entry inh inconclusive, Lassa entry inh inconclusive
CC(=O)c1cccc(S(=O)(=O)Nc2ccccc2N2CCOCC2)c1	none (no result: MARV entry inh, Lassa entry inh)
CC(=O)Nc1ccc(S(=O)(=O)N2CCCCC2c2cccnc2)cc1 (stereo not given)	none
CN(CC(=O)NCc1ccncc1)S(=O)(=O)c1cc(Cl)ccc1Cl	none
COc1ccc(-n2c(SCC(=O)Nc3ccc(C(N)=O)cc3)nc3ccccc3c2=O)cc1OC	none
O=C(Nc1ccc(F)cc1)N1CCCN(c2ccc(C(F)(F)F)cn2)CC1	HCMV inh -62, MARV entry inh inconclusive
CCOc1ccc(-c2c(C(=O)N/N=C/c3cccc(Br)c3)nnn2-c2nonc2N)cc1	HCMV inh -63 (no result: MARV entry inh, Lassa entry inh)
O=c1c2ccccc2nc(-c2ccc(Cl)cc2)n1C1CCS(=O)(=O)C1 (stereo not given)	none
CCC1CN(C(=O)Nc2cc(C)ccc2OC)c2cc(Cl)ccc2O1 (stereo not given)	HCMV inh -61 (no result: MARV entry inh)
CC(=O)c1c(C(C)=O)c(C)n(C(c2ccccc2)c2ccccc2)c1C	none (no result: MARV entry inh, Lassa entry inh)
CC1(C)Cc2c(sc(NC(=O)C(=O)NCCCN3CCOCC3)c2C(N)=O)CO1	none (no result: MARV entry inh, Lassa entry inh)
CC(Oc1ccc(Br)cc1)C(=O)NC1CCN(Cc2ccccc2)CC1 (stereo not given)	MARV entry inh 12.6µM
Fc1ccc2cc(C3=CCCCC3)ncc2c1	HCMV inh -94.7 (no result: FMDV inh, MARV entry inh, Lassa entry inh)
CCOC(=O)c1ccccc1NC(=O)N1CCOc2ccc(Cl)cc21	HCMV inh -61 (no result: MARV entry inh)
COc1cc(C2CC(=O)N(Cc3cccc(F)c3)c3ccccc3S2)cc(OC)c1OC (stereo not given)	FMDV inh 25µM, HCMV inh -95 (no result: Lassa entry inh)
COc1ccc(C(=O)O/N=C(\N)Cc2ccc(Cl)cc2)cc1OC	FMDV inh inconclusive, HCMV inh inconclusive, MARV entry inh inconclusive, Lassa entry inh 11.2µM
S=C(NCc1ccccn1)Nc1ccc(Cl)c(Cl)c1	Lassa entry inh inconclusive
COc1cccc(CNCC(O)(c2ccc(Cl)cc2)c2ccc(Cl)cc2)c1	FMDV inh inconclusive, MARV entry inh 18µM
Fc1ccc(CN2CCN(c3ncccn3)CC2)cc1	none (no result: FMDV inh)
CCCC(=O)Nc1nnc(-c2ccc(Cl)s2)o1	none (no result: MARV entry inh, Lassa entry inh)
CC(C)COc1ccc(N)cc1OCC(C)C	none
O=C(NC(c1ccccc1)c1c(O)ccc2ccccc12)c1ccccc1Cl (stereo not given)	FMDV inh inconclusive, Lassa entry inh inconclusive
O=S1(=O)NC[C@]23C[C@H](c4ccc(F)cc4)[C@@H](C[C@@H]21)O3	HCMV inh -102 (no result: MARV entry inh, Lassa entry inh)
CN(C)S(=O)(=O)c1ccc2c(c1)nnn2CCNC(=O)Nc1ccc(Cl)cc1	none (no result: MARV entry inh)
Cc1ccc(C(=O)N[C@H](C(=O)Nc2ccc(N3CCOCC3)cc2)C(C)C)cc1	MARV entry inh inconclusive
